Experiment [1] can be described thus: ACEA_ER_80hr: ACEA Biosciences xCELLigence Real-Time Cell Analysis on Estrogen Receptor Agonism for Proliferation (AID 2282667; active = hit-call score of the fitted dose curve at least 0.9, where 1 is the maximum). The settings on record: T47D proliferation, impedance (xCELLigence), 80 h. Summed up: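 Real-time impedance growth kinetics of human T-47D breast cells read 80 h after dosing, gain-of-signal fitted relative to DMSO. Compounds: 1:4 serial series, top final concentration 100 uM, n = 2.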

A short description of experiment [2]: ATG_CRE_CIS: Attagene CIS-FACTORIAL HepG2 Assay for human cAMP Responsive Element (CRE) binding protein 3 (AID 2282926). To be noted: HepG2 CRE cis-reporter, Attagene multiplexed mRNA; actives raise or lower the signal. Summed up:
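Multiplexed transcription-unit reporters transfected into HepG2; 24 h dosing; RT-PCR/capillary electrophoresis fluorescence read-out; bidirectional fit vs DMSO.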

Experiment [3] has as its target CCAAT/enhancer-binding protein beta (Homo sapiens) (UniProt P17676). Description: ATG_C_EBP_CIS: Attagene CIS-FACTORIAL HepG2 Assay for human CCAAT/Enhancer Binding Protein (C/EBP) beta (AID 2282927). The settings on record: HepG2 Attagene cis-factorial transcription factor reporter; actives raise or lower the signal. Summed up: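 Endogenous C/EBPb-driven reporter transcripts measured in transfected human HepG2 cells at 24 h via RT-PCR and capillary electrophoresis of labelled fragments. Activity fitted in both directions relative to DMSO baseline.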

Experiment [4] can be described thus: ATG_CMV_CIS: Attagene CIS-FACTORIAL HepG2 Assay for human CMV (Internal Marker) (AID 2282928).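 Also: endpoint acts as a background internal control marker rather than a target.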 The settings on record: HepG2 CMV promoter reporter, transcription factor profiling; actives raise or lower the signal. Summed up: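 Cell system: HepG2, transiently transfected multiple reporter units under cis promoters. Exposure: 24 h. Detection: RT-PCR, FAM labeling, HpaI digestion, capillary electrophoresis. Analysis: bidirectional, DMSO baseline.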

Experiment [5] is described as follows: ATG_DR4_LXR_CIS: Attagene CIS-FACTORIAL HepG2 Assay for human Liver X Receptor (LXR), DR4 submotif (AID 2282929). To be noted: HepG2 Attagene DR4 cis-reporter, mRNA transcription; actives raise or lower the signal. Summed up: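 The endpoint is DR4-element-driven reporter transcripts after 24 h chemical exposure of transfected HepG2 cells. These were measured via RT-PCR and capillary electrophoresis, and gain or loss of signal was fitted relative to DMSO controls.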

Experiment [6] deals with Aryl hydrocarbon receptor (Homo sapiens) (UniProt P35869). As to the kind of experiment: ATG_Ahr_CIS: Attagene CIS-FACTORIAL HepG2 Assay for human Aryl Hydrocarbon Receptor (Ahr) (AID 2282930). The settings on record: HepG2 AhR cis-factorial reporter transcription; actives raise or lower the signal. Summed up:
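Reporter mRNA levels, quantified by RT-PCR and fluorescent capillary electrophoresis, reflect endogenous AhR transcriptional activity in HepG2 cells carrying transfected cis-promoter reporter constructs. Readout at 24 h post-dose; gain or loss fitted against DMSO baseline.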

Experiment [7] can be described thus: ATG_AP_2_CIS: Attagene CIS-FACTORIAL HepG2 Assay for human Activator Protein 2 (AP-2) (AID 2282932). To be noted: HepG2 AP-2 cis-reporter, Attagene transcription factor profiling; actives raise or lower the signal. Summed up:
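Step one: transient transfection of HepG2 with reporter transcription units. Step two: 24 h chemical exposure. Step three: RNA extraction, RT-PCR, labelled fragment analysis by capillary electrophoresis; DMSO serves as baseline.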

A short description of experiment [8]: ATG_BRE_CIS: Attagene CIS-FACTORIAL HepG2 Assay for human Bone Morphogenetic Protein (BMP) Response Element (BRE) (AID 2282933). The settings on record: HepG2 BMP response element reporter, Attagene transcription factor profiling; actives raise or lower the signal. Summed up: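 Endogenous transcription factor activity read in transiently transfected HepG2 cells after 24 h chemical exposure. Bidirectional curve fitting against DMSO; readout is reporter transcript level by RT-PCR with capillary electrophoresis of labelled products.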

Experiment [9] concerns the target Retinoic acid receptor alpha (Homo sapiens) (UniProt P10276). Description: ATG_DR5_RAR_CIS: Attagene CIS-FACTORIAL HepG2 Assay for human Retinoic Acid Receptor Alpha (RARE), DR5 submotif (AID 2282934).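 As to AC50: reporter responds to endogenous RAR alpha beta and gamma in HepG2 not RARA alone.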 To be noted: HepG2 Attagene cis-factorial RARE DR5 reporter, mRNA; actives raise or lower the signal. Summed up: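 Reporter transcripts from a DR5-regulated unit, measured via RT-PCR plus capillary electrophoresis, reflect endogenous RAR activity in transiently transfected human HepG2 liver cells. Exposure lasted 24 h; gain or loss of signal scored against DMSO.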

Experiment [10] concerns the target Transcription factor E2F1 (Homo sapiens) (UniProt Q01094). As to the kind of experiment: ATG_E2F_CIS: Attagene CIS-FACTORIAL HepG2 Assay for human E2F Transcription Factor 1 (AID 2282935). The settings on record: HepG2 Attagene cis-reporter, E2F reporter RNA transcripts; actives raise or lower the signal. Summed up: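 Total RNA from 24 h-treated, reporter-transfected HepG2 cells undergoes DNase I treatment, oligo(dT) reverse transcription, PCR and 6-FAM primer extension before capillary electrophoresis.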

Experiment [11] can be described thus: ATG_E_Box_CIS: Attagene CIS-FACTORIAL HepG2 Assay for human Enhancer Box (E-box) (AID 2282936). The settings on record: HepG2 E-box cis-reporter transcription, actives raise or lower the signal. Summed up:
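DMSO served as negative control and baseline for bidirectional fitting. Human hepatoma HepG2 cells, transiently transfected with cis-reporter constructs, were dosed 24 h; reporter mRNA read by RT-PCR and capillary electrophoresis.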

The nature of experiment [12]: ATG_M_61_CIS: Attagene CIS-FACTORIAL HepG2 Assay for M61 Transcription Factor (Internal Marker) (AID 2282937). To be noted: HepG2 Attagene CIS-FACTORIAL M61 internal marker reporter; actives raise or lower the signal. Summed up: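 Readout is reporter mRNA by RT-PCR, fluorescent primer extension and capillary electrophoresis, with gain or loss fitted relative to DMSO. Transfected HepG2 cells carrying endogenous-TF-driven cis reporters were exposed to chemicals for 24 hours.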

A short description of experiment [13]: ATG_EGR_CIS: Attagene CIS-FACTORIAL HepG2 Assay for human Early Growth Response 1 (EGR1) (AID 2282938). To be noted: HepG2 Attagene CIS-FACTORIAL EGR reporter mRNA; actives raise or lower the signal. Summed up: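 After 24 h compound exposure, RNA from reporter-transfected HepG2 cells was reverse-transcribed, PCR-amplified, fluorescently labelled and resolved by capillary electrophoresis. EGR1 reporter transcript changes, up or down, were fitted against DMSO, reflecting endogenous transcription-factor activity.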

A short description of experiment [14]: ATG_M_19_CIS: Attagene CIS-FACTORIAL HepG2 Assay for M19 Transcription Factor (Internal Marker) (AID 2282939). The settings on record: HepG2 Attagene CIS-FACTORIAL M19 internal marker reporter; actives raise or lower the signal. Summed up: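 Internal marker readout, fitted in both directions against DMSO, from HepG2 cells carrying transfected cis-element reporter constructs; RT-PCR and capillary electrophoresis of reporter mRNA after 24 h exposure.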

The nature of experiment [15]: ATG_ERE_CIS: Attagene CIS-FACTORIAL HepG2 Assay for Estrogen Response Element (ERE) (AID 2282940). To be noted: HepG2 ERE cis-reporter, Attagene RNA transcript; actives raise or lower the signal. Summed up:
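After 24 h compound treatment, RNA from transfected HepG2 cells was reverse-transcribed, reporter cDNA PCR-amplified, FAM-labelled, HpaI-cut and resolved by capillary electrophoresis. ERE-driven cis reporter transcripts reflect endogenous factors; gain or loss scored against DMSO.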

A short description of experiment [16]: ATG_Ets_CIS: Attagene CIS-FACTORIAL HepG2 Assay for human Erythroblast Transformation Specific (ETS) (AID 2282941). The settings on record: HepG2 ETS cis-reporter transcription, actives raise or lower the signal. Summed up:
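After transient cis-reporter transfection, HepG2 cells receive test chemical for 24 h. Reporter mRNA levels, measured by RT-PCR and capillary electrophoresis fluorescence, are analysed bidirectionally relative to the DMSO baseline.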

Experiment [17] addresses Hepatocyte nuclear factor 3-beta (Homo sapiens) (UniProt Q9Y261). Description: ATG_FoxA2_CIS: Attagene CIS-FACTORIAL HepG2 Assay for human Forkhead box A2 (FOXA2) (AID 2282942). The settings on record: HepG2 cis-reporter transcription factor activity, 24 h; actives raise or lower the signal. Summed up:
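Endogenous transcription factor activity is captured via cis-element-driven reporter transcripts in transfected HepG2. Total RNA taken at 24 h post-dosing; labelled RT-PCR products resolved by capillary electrophoresis. Gain or loss fitted versus DMSO.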

The nature of experiment [18]: ATG_FoxO_CIS: Attagene CIS-FACTORIAL HepG2 Assay for human Forkhead box O (FoxO) (AID 2282943). To be noted: HepG2 Attagene cis-reporter, FoxO element, mRNA; actives raise or lower the signal. Summed up: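 Endogenous transcription factor activity read from multiplexed cis-promoter reporter transcripts in transiently transfected HepG2, 24 h after dosing. Reporter RNA measured via RT-PCR plus capillary electrophoresis of FAM-labeled products; gain or loss relative to DMSO.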

Experiment [19] can be described thus: ATG_GATA_CIS: Attagene CIS-FACTORIAL HepG2 Assay for human GATA Binding Protein (AID 2282944). To be noted: HepG2 GATA cis-element reporter, Attagene multiplex mRNA; actives raise or lower the signal. Summed up:
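Reporter transcripts from a GATA cis-regulated unit, among multiplexed reporters in transfected HepG2 cells, were measured by RT-PCR with capillary electrophoresis after 24 h dosing. Induction or loss scored relative to DMSO.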

Experiment [20] is described as follows: ATG_AP_1_CIS: Attagene CIS-FACTORIAL HepG2 Assay for human Activator Protein 1 (AP-1) (AID 2282931). The settings on record: HepG2 Attagene cis-factorial AP-1 reporter mRNA; actives raise or lower the signal. Summed up: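 Readout is reporter transcript level from endogenous transcription factor activity, quantified by RT-PCR with fluorescent primer extension and capillary electrophoresis. Transiently transfected HepG2 cells, 24 h exposure. Curves fitted both directions versus DMSO.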

Results filed as inconclusive are left out. Calls of active or inactive are those of the source. The calls were made as follows, unless noted: active = hit-call score of the fitted dose curve at least 0.9, where 1 is the maximum; inactive = score below 0.9.

Chain of CCAAT/enhancer-binding protein beta (Homo sapiens) (P17676 whole entry, looked up, the tested form may be a part): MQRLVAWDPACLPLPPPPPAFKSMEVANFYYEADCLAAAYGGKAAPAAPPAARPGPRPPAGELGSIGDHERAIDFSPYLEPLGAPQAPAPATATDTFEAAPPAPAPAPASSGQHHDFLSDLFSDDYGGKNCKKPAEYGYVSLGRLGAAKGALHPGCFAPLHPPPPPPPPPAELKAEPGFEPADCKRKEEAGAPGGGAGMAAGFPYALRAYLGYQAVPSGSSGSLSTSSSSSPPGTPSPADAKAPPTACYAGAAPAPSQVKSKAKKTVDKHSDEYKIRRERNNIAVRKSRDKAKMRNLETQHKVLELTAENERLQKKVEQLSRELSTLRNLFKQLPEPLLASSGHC
Chain of Hepatocyte nuclear factor 3-beta (Homo sapiens) (Q9Y261 whole entry, looked up): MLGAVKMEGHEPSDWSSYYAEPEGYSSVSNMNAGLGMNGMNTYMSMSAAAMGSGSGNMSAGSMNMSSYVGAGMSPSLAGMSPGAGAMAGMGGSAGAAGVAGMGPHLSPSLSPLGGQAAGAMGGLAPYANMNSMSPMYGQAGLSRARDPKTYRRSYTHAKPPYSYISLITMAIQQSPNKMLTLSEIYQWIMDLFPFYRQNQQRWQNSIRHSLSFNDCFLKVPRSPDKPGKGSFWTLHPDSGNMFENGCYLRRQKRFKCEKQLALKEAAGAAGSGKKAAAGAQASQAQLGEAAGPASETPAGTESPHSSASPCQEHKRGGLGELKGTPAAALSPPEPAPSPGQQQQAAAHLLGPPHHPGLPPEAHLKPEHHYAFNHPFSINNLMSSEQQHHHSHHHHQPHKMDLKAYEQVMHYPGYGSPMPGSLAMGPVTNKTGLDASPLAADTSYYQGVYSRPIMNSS
Chain of Transcription factor E2F1 (Homo sapiens) (Q01094 whole entry, looked up): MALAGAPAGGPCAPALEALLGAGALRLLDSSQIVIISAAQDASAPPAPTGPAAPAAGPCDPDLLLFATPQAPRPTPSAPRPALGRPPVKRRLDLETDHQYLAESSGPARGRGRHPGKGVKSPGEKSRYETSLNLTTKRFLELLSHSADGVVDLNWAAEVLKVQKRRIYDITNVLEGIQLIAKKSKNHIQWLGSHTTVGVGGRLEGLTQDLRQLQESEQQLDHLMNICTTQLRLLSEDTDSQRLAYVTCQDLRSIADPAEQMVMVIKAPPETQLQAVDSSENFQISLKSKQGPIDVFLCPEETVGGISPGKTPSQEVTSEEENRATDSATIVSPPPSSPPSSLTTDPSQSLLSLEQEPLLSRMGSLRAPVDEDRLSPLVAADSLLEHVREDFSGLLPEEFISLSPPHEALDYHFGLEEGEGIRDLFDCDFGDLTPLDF
Chain of Aryl hydrocarbon receptor (Homo sapiens) (P35869 whole entry, looked up): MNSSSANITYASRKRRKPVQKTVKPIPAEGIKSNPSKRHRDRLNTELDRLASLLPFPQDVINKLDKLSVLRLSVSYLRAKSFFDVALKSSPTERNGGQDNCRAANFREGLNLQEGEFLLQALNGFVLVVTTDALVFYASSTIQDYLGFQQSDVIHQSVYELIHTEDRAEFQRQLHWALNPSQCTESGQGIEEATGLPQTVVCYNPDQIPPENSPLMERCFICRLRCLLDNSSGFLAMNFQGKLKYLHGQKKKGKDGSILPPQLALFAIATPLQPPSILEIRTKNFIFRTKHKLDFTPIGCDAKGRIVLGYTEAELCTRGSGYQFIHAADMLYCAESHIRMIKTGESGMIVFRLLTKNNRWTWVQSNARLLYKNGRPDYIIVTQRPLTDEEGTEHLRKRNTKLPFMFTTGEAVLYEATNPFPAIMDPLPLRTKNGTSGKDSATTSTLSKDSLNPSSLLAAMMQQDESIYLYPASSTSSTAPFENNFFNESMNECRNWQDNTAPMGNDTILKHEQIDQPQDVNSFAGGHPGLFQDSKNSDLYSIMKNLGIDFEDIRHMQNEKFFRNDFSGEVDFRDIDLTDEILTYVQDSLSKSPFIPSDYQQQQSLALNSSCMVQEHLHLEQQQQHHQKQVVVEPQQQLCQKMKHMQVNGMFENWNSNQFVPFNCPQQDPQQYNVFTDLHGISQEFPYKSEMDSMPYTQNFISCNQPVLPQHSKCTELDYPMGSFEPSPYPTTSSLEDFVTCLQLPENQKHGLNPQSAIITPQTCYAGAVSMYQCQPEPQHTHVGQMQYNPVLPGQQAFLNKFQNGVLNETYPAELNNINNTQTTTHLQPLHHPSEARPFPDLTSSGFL
Chain of Retinoic acid receptor alpha (Homo sapiens) (P10276 whole entry, looked up): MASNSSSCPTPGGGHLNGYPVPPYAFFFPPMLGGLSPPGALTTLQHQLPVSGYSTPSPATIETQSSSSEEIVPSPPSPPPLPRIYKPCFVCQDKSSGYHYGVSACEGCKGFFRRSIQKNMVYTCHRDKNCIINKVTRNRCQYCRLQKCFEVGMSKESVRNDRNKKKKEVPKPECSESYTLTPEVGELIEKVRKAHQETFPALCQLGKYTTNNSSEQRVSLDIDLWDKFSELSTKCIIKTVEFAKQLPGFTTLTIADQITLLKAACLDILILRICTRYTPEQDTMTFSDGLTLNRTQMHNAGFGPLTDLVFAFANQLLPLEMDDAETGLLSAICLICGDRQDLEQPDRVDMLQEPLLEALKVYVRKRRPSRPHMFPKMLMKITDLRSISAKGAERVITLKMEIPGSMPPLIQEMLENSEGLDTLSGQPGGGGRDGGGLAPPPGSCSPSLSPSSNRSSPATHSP

Broadly, the AC50 is the concentration giving half of the maximal activity seen. With `CCCCCCCCCCCC(=O)N(C)CC(=O)O`, the molecule was called inactive in [1], in experiment [2], in experiment [3], in experiment [6], in experiment [7] and in experiment [8]. The molecule was called inactive in experiment [9], in experiment [10], in experiment [11], in experiment [12], in [13] and in experiment [14]. The outcome in experiment [16], in experiment [17], in experiment [18] and in [19] was inactive. In addition, the AC50 in experiment [4] is 97.5 µM (active); in [5], 97.5 µM (active); in experiment [15] it was 14.3 µM (active).

As for `O=C(Nc1ccccc1)c1cc(Cl)ccc1O`, the outcome in experiment [1], in experiment [4], in [5], in experiment [7], in experiment [10] and in experiment [12] was inactive. Also, the molecule was classed as inactive in [14], in experiment [15], in [17] and in experiment [19]. Further, the AC50 in experiment [2] is 3.19 µM (active); in [3], 3.35 µM (active); in experiment [6] it was 3.62 µM (active); in experiment [20] it was 2.84 µM (active); in experiment [9], 4.11 µM (active); in experiment [13], 6.36 µM (active). Besides, the AC50 in experiment [16] was 19.8 µM (active).

In the case of `COCC(=O)O`, the molecule was classed as inactive in experiment [1], in experiment [2], in experiment [3], in [4], in experiment [5] and in experiment [6]. The molecule was called inactive in experiment [20], in experiment [7], in experiment [10], in experiment [11], in experiment [12] and in experiment [13]. In addition, the molecule was called inactive in experiment [14], in experiment [15], in experiment [17], in experiment [18] and in experiment [19].

Consider `CCCCCCCCCC[N+](C)(CCCCCCCCCC)CCC[Si](OC)(OC)OC`, for which the call in experiment [1], in experiment [4], in [5], in experiment [6], in experiment [20] and in experiment [10] was inactive. In addition, the molecule was called inactive in experiment [12], in [15], in experiment [16] and in [18]. The AC50 in [2] is 17.5 µM (active); in experiment [3], 18.2 µM (active); in experiment [7], 15.3 µM (active); in experiment [13], 7.33 µM (active); in [14], 17.8 µM (active); in [17], 17.7 µM (active). Besides, the half-maximal activity concentration (AC50) in experiment [19] was 14.1 µM (active).

The record behind these values is PubChem BioAssay (EPA / NIEHS).
